The results in this text go back to ChEMBL document CHEMBL4513149, “CO-ADD screening of MMV (CH) - MMV compounds” (2021).

One assay concerns Staphylococcus aureus. The note with it: Concentration 20 uM; ASSAY_TEST Inhibition of Bacterial Growth; detection method Absorption (OD600); MEDIA CAMHB; plate type 384well; NBS; CORNING #3640; time 18 hr.
The subject of the next assay is Escherichia coli. Conditions: Concentration 20 uM; ASSAY_TEST Inhibition of Bacterial Growth; detection method Absorption (OD600); MEDIA CAMHB; plate type 384well; NBS; CORNING #3640; time 18 hr.

Entries with a potency or affinity are not part of this list.

For `CCCCc1ccc(C(=O)Nc2nccc3ccccc23)nc1`, the Inhibition is listed as 5.7% in the assay with Staphylococcus aureus and -0.87% in the assay with Escherichia coli.
The matching figures for `COc1cc(-c2cc(-c3ccc(S(C)(=O)=O)cc3)cnc2N)ccc1O`: 12.87% and 6.84%.
In the case of `N#CCN(CCCCN1CCN(c2ccc(F)cc2)CC1)C(=O)OCc1ccccc1`, the Inhibition with Staphylococcus aureus was found to be 23.36%; in the assay with Escherichia coli, 7.95%.
The like results for `OCc1ccc(-c2cncc(Nc3cccc(Cl)c3)c2)cc1` were, in that order, 14.66% and 10.9%.
The like results for `CN1CCC(NCc2cccc(-c3ccc(S(=O)(=O)NCc4ccccc4)cc3)c2)CC1` were, in that order, 14.84% and 4.63%.
The matching figures for `CC(C)C(Oc1cccc2ccccc12)C(=O)O` (stereo unspecified): 10.48% and -2.25%.
For the compound `CC1=Nc2ccc(Cl)cc2C(O)(c2ccc(C)cc2)N1CCN1CCCCC1` (stereo unspecified), the Inhibition amounted to 19.52% in the assay with Staphylococcus aureus and 11.5% with Escherichia coli.
For the compound `CC(=O)Nc1ccc(-c2noc(CC3CCCN(Cc4cccc(F)c4C)C3)n2)cc1` (stereo unspecified), the Inhibition in the assay with Staphylococcus aureus is 14.07%; in the assay with Escherichia coli it was 3.97%.
The matching figures for `O=C(NC1CCN(c2ccnc3ccccc23)C1)c1cccc(C(F)(F)F)c1` (stereo unspecified): 10.7% and 9.38%.
The like results for `Cc1nc2ccccn2c1C(=O)NCc1ccc(Cl)cc1` were, in that order, 22.95% and 5.6%.
Regarding `COc1cc(CN2CCC3(C=Cc4ccccc43)CC2)cc2c1OCO2`, the results for the Inhibition in the assay on Staphylococcus aureus and in the assay with Escherichia coli were -1.3% and -2.88%, respectively.
The like results for `CC[C@H](CO)NCCN[C@H](CC)CO.Cl.Cl` were, in that order, 13.87% and -1.24%.
The matching figures for `CC(C)n1ncc2c(C(=O)NCC(c3cccs3)N3CCOCC3)cc(-c3ccccc3)nc21` (stereo unspecified): 11.85% and 3.42%.
The matching figures for `O=C(NC1CCCCC1)N1CCN(Cc2ccc3c(c2)OCO3)CC1`: 15.03% and 4.44%.
For the compound `CC(C)(C)c1cc(C(=O)N2CCN(c3nccnc3C#N)CC2)n(Cc2ccccc2)n1`, the Inhibition with Staphylococcus aureus turned out to be 20.75%; in the assay on Escherichia coli, 10.32%.
For the compound `COc1cccn2c(C(=O)N3CCCCC3)c(C(F)(F)F)nc12`, the Inhibition was 18.98% with Staphylococcus aureus and -2.18% in the assay on Escherichia coli.
`CC1CC1C(=O)NC1CCN(CC2(c3ccccc3)CCCCC2)CC1` (stereo unspecified): the Inhibition with Staphylococcus aureus worked out at 14.54%; in the assay on Escherichia coli, 6.55%.
The matching figures for `O=C(C1CCCCC1)N1CC(=O)N2CCc3ccccc3C2C1` (stereo unspecified) [PRAZIQUANTEL]: 18.11% and 6.83%.
The like results for `COc1cccc(-c2cc3c(Nc4cccnc4)nccc3[nH]2)c1` were, in that order, 13.42% and -3.86%.
Consider `Nc1ncnc2c1ncn2C[C@@H](O)[C@@H](O)C(=O)O` [ERITADENINE], for which the Inhibition in the assay on Staphylococcus aureus was determined as 13.9%; in the assay on Escherichia coli it was 8.78%.
The like results for `CCCc1ccc(S(=O)(=O)Nc2ccc(CN3CCN(CC4CC4)CC3)cc2)cc1` were, in that order, 18.92% and 6.87%.
The like results for `O=C(Nc1ccccc1-c1nc2c(C(=O)O)cccc2o1)c1ccccc1` were, in that order, 12.25% and -2.2%.
The matching figures for `Cl.Cl.Cl.NS(=O)(=O)c1cncc(-c2ccc3nccc(-c4cn[nH]c4)c3n2)c1`: 9.83% and 6.62%.

A word on the Inhibition: it is the relative decrease from the control value, in per cent.
